# Measured values: ChEMBL document CHEMBL3988442, “University of Dundee, Small-Polar-MMV Screening Library” (2021)
# Several values for one entry are separate records, joined by “and”; a condition that tells them apart may be missing. Identical values can stand only once. In all, about 67,000 compounds went through this assay and about 40 (0.06%) showed an effect of 50% or more. For the sample, strong results were picked, then their nearest neighbours and some compounds at random.
# Biological target: T1, Coenzyme A biosynthesis bifunctional protein CoaBC (Mycobacterium tuberculosis (strain ATCC 25618 / H37Rv)) (UniProt P9WNZ1)
# T1 sequence (whole entry): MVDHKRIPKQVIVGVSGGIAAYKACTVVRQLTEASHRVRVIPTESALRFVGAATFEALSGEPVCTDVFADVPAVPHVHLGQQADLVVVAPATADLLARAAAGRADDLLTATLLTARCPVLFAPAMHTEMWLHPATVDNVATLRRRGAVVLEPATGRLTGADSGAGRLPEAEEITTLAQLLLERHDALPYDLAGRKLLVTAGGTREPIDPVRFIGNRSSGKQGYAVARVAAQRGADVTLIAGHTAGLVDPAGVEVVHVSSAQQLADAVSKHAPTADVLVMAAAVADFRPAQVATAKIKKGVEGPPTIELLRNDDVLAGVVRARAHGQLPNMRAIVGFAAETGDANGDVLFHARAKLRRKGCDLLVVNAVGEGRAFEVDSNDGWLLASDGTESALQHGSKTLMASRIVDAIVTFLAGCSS
# Test: Biomol Green assay for MtCoaBC inhibitor, OD650 read
# Format: functional
# Set-up: scale not given: in the data most compounds retested in dose-response had high values
# Settings: 30 µM
row,SMILES,Percent Effect
1,Cc1cnc(N2C[C@H]3CCN(CC4CC4)C[C@@H]3C2)nc1,-28.5%
2,CC(C)N(Cc1ccc(Cl)c(Cl)c1)C(=O)CCn1cncn1,5.9%
3,CC(C)CN1CC[C@@H]2[C@@H]1CCN2S(=O)(=O)c1cn(C)cn1,4.68%
4,CN1C(=O)CO[C@H]2CN(C(=O)Nc3ccc(F)cc3)C[C@H]21,9.63%
5,COC1CCN(CCNC(=O)NC(C)c2cccc(Cl)c2)CC1 (configuration not stated),-0.455%
6,Cc1ccc(CN2CCC3(CC2)CC3CN(C)Cc2cccnc2)o1 (configuration not stated),-31.5%
7,COCCN1C(=O)CC[C@@H]2[C@H]1CCN2C(=O)N(C)C,12.9%
8,Cc1ccc(NS(=O)(=O)c2cnn(-c3ccccc3)c2)c(C(=O)O)c1,64.4% and 43.6%
9,CN(Cc1ccccn1)C(=O)[C@H]1CO[C@H]2CCN(CC3CC3)C[C@H]2C1,1.98%
10,CN1C[C@@H](F)[C@@H](OCc2nc3ccc(C#N)cc3[nH]2)C1,8.8%
11,CCC1=N[C@@]2(CC[C@@H]3CN(S(=O)(=O)CC)C[C@@H]32)C(=O)N1CC(C)C,2.92%
12,Cc1nc(C2CCCN(C(=O)c3cc(Cl)c[nH]3)C2)no1 (configuration not stated),2.57%
13,Cc1nonc1C(=O)N1CC[C@@]2(O)CCN(C3CCCCC3)C[C@H]2C1,10.8%
14,O=C(NC1CC1)[C@@H]1CCO[C@@H]2CCN(Cc3ccsc3)C[C@H]21,8.23%
15,O=C(NCC1CC1)[C@@H]1C[C@@H]2OCCN[C@@H]2C1,-1.96%
16,CN(C)CCO[C@@H]1CC[C@H]2[C@H]1OCCN2C(=O)c1ccccc1F,3.95%
17,Cc1nc(-c2ccc(CC(=O)N3CCNC(=O)C3)cc2)cs1,-8.27%
18,O=C(C1CC1)N1CCN2C[C@H](c3ccccc3)[C@@H](CO)[C@H]2C1,-2.91%
19,Cc1ccc(N2CCO[C@H]3CN(Cc4cccnc4)C[C@H]32)nn1,3.85%

row,SMILES,Percent Effect
1,COc1cccc(S(=O)(=O)N2CCN(C)[C@@H]3CS(=O)(=O)C[C@@H]32)c1,-2.92%
2,Cc1nc(-c2ccc(CC(=O)N3CCN(C(=O)C4CC4)CC3)cc2)cs1,-8.67%
3,Cc1ncsc1CN1C[C@@H]2COC[C@]2(COc2ccc(C#N)cn2)C1,2.8%
4,CCc1ccc(CN2CCN(CCOC)[C@@H]3CS(=O)(=O)C[C@@H]32)cc1,8.73%
5,CC(C)N(Cc1ccc(Cl)c(Cl)c1)C(=O)Cn1cncn1,5.66%
6,O=C(NC1CC1)[C@@H]1CCO[C@@H]2CCN(C3CCCC3)C[C@H]21,7.17%
7,Cc1ccc(N2C[C@H]3CCC[C@@H](CN4CCOCC4)[C@H]3C2)nn1,4.17%
8,CC(C)NC(=O)[C@@]12CCO[C@@H]1CCN(Cc1ccc3c(c1)OCO3)C2,-0.976%
9,Nc1cc(O)nc(CCNC(=O)CC[C@@H]2CCCN3CCCC[C@H]23)n1,-3.91%
10,O=C(O)COc1ccc(CN2CCCC(Cc3cccnc3)C2)cc1 (configuration not stated),0.485%
11,CC(=O)N1C[C@H]2CNC[C@@]2(C(=O)NCCCOc2cccnc2)C1,3.58%
12,Cc1noc([C@H]2C[C@@H]3CCN(CC4CC4)C[C@H]3O2)n1,-1.9%
13,Cc1ccc(OCC(=O)N2CCN[C@H]3CS(=O)(=O)C[C@H]32)cn1,12%
14,c1ccc(CN2C[C@@H]3COC[C@]3(COCC3CCOCC3)C2)nc1,9.51%
15,O=C1N[C@@H]2CCN(C(=O)C3CCC3)[C@@H]2C(=O)N1c1ccc(F)cc1,0.226%
16,Cc1ccc(-n2c(COCC(=O)O)nc3c(C)cccc32)nc1,5.78%
17,COc1ccc(CN2CCCC2)cc1Oc1ccc(NC(C)=O)cc1,1.65%
18,Cc1ccc(CN2CCOCC2c2[nH]ncc2C)cn1 (configuration not stated),-2.47%
